Assay results: PubChem BioAssay (NCI)
The panel holds about 83,000 compounds, 20% with a hit somewhere; the sample as a whole holds those more often.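 96-well plates, one dose, 48 hours. Percent growth reported; active if below 10.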 The source made the active and inactive calls.

Columns and labels:
Assay in all cases: NCI-60 one-dose screen, 48 h (100 = growth as untreated, 0 = no growth, -100 = all killed)
Conditions in all cases: 10 µM unless noted
SK-MEL-2 melanoma = tested on: SK-MEL-2 melanoma
EKVX NSCLC = tested on: EKVX NSCLC
UO-31 renal = tested on: UO-31 renal
TK-10 renal = tested on: TK-10 renal
ACHN renal = tested on: ACHN renal
CAKI-1 renal = tested on: CAKI-1 renal
A498 renal = tested on: A498 renal
CCRF-CEM leukemia = tested on: CCRF-CEM leukemia
MOLT-4 leukemia = tested on: MOLT-4 leukemia
SR leukemia = tested on: SR leukemia
RPMI-8226 leukemia = tested on: RPMI-8226 leukemia
OVCAR-8 ovarian = tested on: OVCAR-8 ovarian
OVCAR-5 ovarian = tested on: OVCAR-5 ovarian
OVCAR-4 ovarian = tested on: OVCAR-4 ovarian
SK-OV-3 ovarian = tested on: SK-OV-3 ovarian
IGROV1 ovarian = tested on: IGROV1 ovarian
OVCAR-3 ovarian = tested on: OVCAR-3 ovarian
HS 578T breast = tested on: HS 578T breast
NCI/ADR-RES ovarian = tested on: NCI/ADR-RES ovarian
SN12C renal = tested on: SN12C renal

Measured: growth

CN(C)c1ccnc(CNCCSC2(c3ccc(C(F)(F)F)cc3)c3ccccc3C=Cc3ccccc32)c1
active: SK-MEL-2 melanoma -41.1% | EKVX NSCLC -23.9% | CAKI-1 renal 6.81% | CCRF-CEM leukemia 0.384% | SR leukemia -53% | RPMI-8226 leukemia -48.9% | OVCAR-8 ovarian -77.2% | OVCAR-5 ovarian 1.89% | SK-OV-3 ovarian 8.64% | IGROV1 ovarian 9.31% | OVCAR-3 ovarian -40.5% | HS 578T breast -18% | NCI/ADR-RES ovarian -73.6%
inactive: UO-31 renal 17.6% | TK-10 renal 12.4% | ACHN renal 13.2% | A498 renal 21.6% | MOLT-4 leukemia 16.1% | OVCAR-4 ovarian 13%

Nc1cccc(SCc2cc3ccccc3[nH]c2=O)c1
inactive: SK-MEL-2 melanoma 56.4% | EKVX NSCLC 43.4% | UO-31 renal 39.1% | TK-10 renal 64.3% | ACHN renal 17.6% | CAKI-1 renal 34.2% | A498 renal 69.7% | CCRF-CEM leukemia 33% | MOLT-4 leukemia 36.1% | SR leukemia 36.5% | RPMI-8226 leukemia 33.1% | OVCAR-8 ovarian 56.7% | OVCAR-5 ovarian 63.6% | OVCAR-4 ovarian 44.1% | SK-OV-3 ovarian 80% | IGROV1 ovarian 72.9% | OVCAR-3 ovarian 65.2% | HS 578T breast 78.2%

O=C(NNc1nc2cc(C(F)(F)F)ccc2n2cccc12)c1cnccn1
inactive: HS 578T breast 16.3%
active: SK-MEL-2 melanoma -73.1% | EKVX NSCLC -83.2% | SN12C renal -59.9% | UO-31 renal -64.6% | TK-10 renal -91.8% | ACHN renal -97.5% | CAKI-1 renal -87.6% | A498 renal -92.7% | CCRF-CEM leukemia 6.27% | RPMI-8226 leukemia 1.97% | OVCAR-8 ovarian -77.2% | OVCAR-5 ovarian -59.2% | OVCAR-4 ovarian -43.9% | SK-OV-3 ovarian -88.2% | IGROV1 ovarian -16.3% | OVCAR-3 ovarian -47.7% | NCI/ADR-RES ovarian -12%

CN1CCN(c2ccc3c(c2)nc(NNC(=O)c2cnccn2)c2cccn23)CC1
inactive: CCRF-CEM leukemia 13.8% | IGROV1 ovarian 12.4% | HS 578T breast 34.1%
active: SK-MEL-2 melanoma -69% | EKVX NSCLC -46.8% | SN12C renal 0.109% | UO-31 renal -77.9% | TK-10 renal -74.5% | ACHN renal -85.8% | CAKI-1 renal -74% | A498 renal -84.7% | RPMI-8226 leukemia 5.23% | OVCAR-8 ovarian -79.4% | OVCAR-5 ovarian -25% | OVCAR-4 ovarian -37.6% | OVCAR-3 ovarian -19.7% | NCI/ADR-RES ovarian -10%

COc1ccc(C2=NN(c3ccccc3)C(c3ccc(OCc4ccccc4)c(OC)c3)C2)cc1OC (stereo unspecified)
inactive: SK-MEL-2 melanoma 86.5% | EKVX NSCLC 93% | SN12C renal 100% | UO-31 renal 86.8% | TK-10 renal 120% | ACHN renal 99.4% | CAKI-1 renal 88.7% | A498 renal 118% | RPMI-8226 leukemia 120% | OVCAR-8 ovarian 92.6% | OVCAR-5 ovarian 102% | OVCAR-4 ovarian 113% | SK-OV-3 ovarian 98.1% | IGROV1 ovarian 102% | OVCAR-3 ovarian 109% | HS 578T breast 94.1% | NCI/ADR-RES ovarian 109%

CCCCCCCCc1ccc(S(=O)(=O)Nc2ccc(CC)cc2C(=O)O)cc1
inactive: SK-MEL-2 melanoma 86.7% | EKVX NSCLC 90.5% | UO-31 renal 84.8% | TK-10 renal 104% | ACHN renal 96% | CAKI-1 renal 89% | A498 renal 104% | CCRF-CEM leukemia 77.9% | MOLT-4 leukemia 91.1% | SR leukemia 96.7% | RPMI-8226 leukemia 71.1% | OVCAR-8 ovarian 95.1% | OVCAR-5 ovarian 117% | OVCAR-4 ovarian 96% | SK-OV-3 ovarian 106% | IGROV1 ovarian 97.4% | OVCAR-3 ovarian 113% | HS 578T breast 103% | NCI/ADR-RES ovarian 96%

O=C(c1ccc(Cl)cc1)c1ccc(OCCCN2CCN(c3ccncc3)CC2)cc1
inactive: SK-MEL-2 melanoma 70.1% | EKVX NSCLC 32.6% | UO-31 renal 40% | TK-10 renal 82.2% | ACHN renal 74% | CAKI-1 renal 56.7% | A498 renal 80.5% | CCRF-CEM leukemia 21.5% | MOLT-4 leukemia 15.7% | RPMI-8226 leukemia 10.2% | OVCAR-8 ovarian 75.7% | OVCAR-5 ovarian 69% | OVCAR-4 ovarian 47.3% | SK-OV-3 ovarian 34.8% | IGROV1 ovarian 67.3% | OVCAR-3 ovarian 56.4% | HS 578T breast 53.7% | NCI/ADR-RES ovarian 50%
active: SR leukemia -32%

COc1ccc(-c2nc(SCC(C)C)nc(NCCc3c[nH]c4ccccc34)c2C#N)cc1
inactive: SK-MEL-2 melanoma 80.9% | EKVX NSCLC 40.5% | UO-31 renal 57.2% | TK-10 renal 120% | ACHN renal 69.5% | CAKI-1 renal 54.1% | A498 renal 97.4% | CCRF-CEM leukemia 36.2% | MOLT-4 leukemia 40.4% | SR leukemia 19.7% | RPMI-8226 leukemia 42.8% | OVCAR-8 ovarian 80.4% | OVCAR-5 ovarian 81.5% | OVCAR-4 ovarian 73.8% | SK-OV-3 ovarian 71.7% | IGROV1 ovarian 101% | OVCAR-3 ovarian 85.4% | HS 578T breast 43.2% | NCI/ADR-RES ovarian 61.3%
